Assay results published in PubChem BioAssay AID652115 (Broad Institute, 2013).
About 3,800 (1.2%) of roughly 330,000 compounds were called active. No stated cut-off is given here; in the data, active means inhibition above about 15%; inconclusive means no clear call, values can overlap the other calls; inactive means below that. The list comes from a sample in which actives are over-represented; it also holds similar structures and randomly drawn compounds.

biological target: NAD-dependent protein deacylase sirtuin-5, mitochondrial (Homo sapiens) (UniProt Q9NXA8); experiment: SIRT5 desuccinylase inhibitors, primary screen, biochemical, fluorescence imaging, single point, set 5 (AID 652115); settings: Purified SirT5, succinyl-peptide AMC, trypsin-coupled fluorescence; at 15 µM; active compounds read high
Sequence (Q9NXA8 whole entry, looked up): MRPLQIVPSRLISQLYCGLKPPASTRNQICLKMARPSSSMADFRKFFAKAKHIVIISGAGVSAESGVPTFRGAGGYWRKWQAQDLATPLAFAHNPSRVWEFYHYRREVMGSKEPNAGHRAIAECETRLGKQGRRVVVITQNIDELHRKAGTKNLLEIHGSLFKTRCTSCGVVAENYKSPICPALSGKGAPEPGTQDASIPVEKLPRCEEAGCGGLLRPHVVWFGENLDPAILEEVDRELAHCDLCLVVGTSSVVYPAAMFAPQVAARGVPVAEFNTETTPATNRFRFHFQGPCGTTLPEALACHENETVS

inhibition, active:
Cc1ccc(S(=O)(=O)N(C)C[C@@H]2OCc3ccccc3-c3c(n(C)c4ccccc34)C(=O)N([C@@H](C)CO)C[C@@H]2C)cc1 17.7%, CNC(=O)c1ccc2nc(NC(C)=O)sc2c1 17.4%, COc1ccc(/C=C2\SC(=S)N(CC(=O)NNC(=O)c3ccncc3)C2=O)cc1 36.3%, O=C(COC(=O)c1ccc(O)cc1O)c1ccc2c(c1)OCCO2 19.1%, O=[N+]([O-])c1ccc2oc(-c3cccc(O)c3)nc2c1 18.3%, C[C@@H]1CCCCO[C@H](CN(C)CC2CCCCC2)[C@H](C)CN([C@H](C)CO)C(=O)c2cc(NS(=O)(=O)c3ccc(F)cc3)ccc2O1 16%, COc1ccccc1-c1nnc(NC(=O)c2ccc3ncsc3c2)o1 20.5%, OC[C@H]1[C@H](c2ccc(-c3cccnc3)cc2)[C@H]2CN(Cc3ccccn3)CCCCN21 15.6%, CN(C)S(=O)(=O)c1ccc(C(=O)NCCN=C2NS(=O)(=O)c3ccccc32)cc1 15.2%, C=CC1=C(C(=O)O)N2C(=O)[C@@H](NC(=O)/C(=N/OCC(=O)O)c3csc(N)n3)[C@H]2SC1 30.9%, C=CCC[C@H](Cc1ccc(F)cc1)C(=O)OC[C@H](C)NC(=O)[C@H](CC=C)CC(=O)N(CCO)Cc1ccccc1 16.9%, Cn1cnc(CCNC(=O)C[C@@H]2CC[C@@H]3[C@H](COC[C@@H](O)CN3C(=O)Nc3ccccc3)O2)c1 15.8%, COc1ccc(NC(=O)N[C@@H]2CC[C@H](CCn3cc(-c4ccc(OC)cc4)nn3)O[C@@H]2CO)cc1 31.3%, CC(C)NC(=O)Nc1cccc2c1O[C@H](CN(C)S(=O)(=O)c1cccs1)[C@@H](C)CN([C@H](C)CO)C2=O 23.7%

inhibition, inactive:
CO[C@H]1O[C@H](CO)[C@@H](OC(=O)Nc2ccccc2)[C@H](OC(=O)Nc2ccc3c(c2)OCO3)[C@H]1OC(=O)Nc1ccc2c(c1)OCO2 2.4%, COc1ccc2c3c(n(C)c2c1)[C@@H](CO)N(CC1CC1)CC31CN(C(=O)c2cccc(F)c2)C1 1.38%, O=C(NC(c1ccc(-c2ccccc2)cc1)c1cnccn1)C1CCN(CCOc2ccc(Cl)cc2Cl)CC1 (configuration not stated) -0.795%, C[C@H]1CN([C@@H](C)CO)S(=O)(=O)c2ccc(-c3cccc(C#N)c3)cc2O[C@H]1CN(C)CC1CC1 -0.017%, CC(C)CC#Cc1cnc2c(c1)C(=O)N([C@@H](C)CO)C[C@@H](C)[C@@H](CN(C)S(=O)(=O)c1cccs1)O2 3.74%, C[C@@H]1CN([C@@H](C)CO)C(=O)Cc2cc(NS(=O)(=O)c3cccs3)ccc2O[C@@H]1CN(C)C(=O)Nc1ccc(C(F)(F)F)cc1 3.48%, C/C=C/c1ccc2c(c1)O[C@H](CN(C)Cc1ccccc1)[C@H](C)CN([C@@H](C)CO)S2(=O)=O 3.6%, C[C@@H]1CN([C@@H](C)CO)S(=O)(=O)c2ccc(/C=C/c3ccccc3)cc2O[C@H]1CN(C)C(=O)Nc1cc(F)ccc1F -3.9%, CN(C)CC(=O)N[C@@H]1C[C@@H]2O[C@H](CO)CC[C@@H]2O[C@@H]1CCc1ccc(C#Cc2ccccc2)cc1 -2.33%, COCC(=O)N1CC2(C1)[C@@H](c1ccc(-c3cccc(F)c3)cc1)[C@@H](CO)N2C(=O)COC -1.31%, COc1ccc(Cl)cc1NC(=O)COc1ccc2c(c1)OCO2 -11.6%, CCC(=O)Nc1ccc2c(c1)C(=O)N(C)C[C@@H](OC)[C@H](C)CN(Cc1cccnc1)[C@@H](C)CO2 -0.588%, Cc1cccnc1NC(=O)Cn1c(=O)oc2ccccc21 -0.084%, COc1ccc(Cl)cc1NC(=O)CN(C)Cc1ccc(OC)c(OC)c1 -4.51%, COc1ccc(OC)c(-n2c(=S)[nH]c3cc(C(=O)N4CCCCC4)ccc3c2=O)c1 -0.433%, CCC(=O)N1[C@@H]2c3ccc(-c4ccc(F)cc4)c(=O)n3C[C@H]1[C@H](CO)[C@H]2C(=O)N(C)C -32.2%, O=C(N/N=C/c1ccco1)c1ccc(NC(=O)C2CC2)cc1 0.297%, CCOC(=O)[C@]12CCCC=C1N(CCC1=CCCCC1)C(=O)[C@H](CC(=O)N1CCCCC1)C2 -0.497%, CCC(=O)N1CC(=O)N2[C@H](CO)[C@@H](c3ccc(-c4ccc(C(=O)N(C)C)cc4)cc3)[C@H]2C1 -3.02%, O=C(Nc1ccc(C(F)(F)F)cc1)N[C@@H]1CC[C@H](CCNC(=O)c2ccccc2F)O[C@@H]1CO 0.363%, O=C(C[C@H]1CC[C@H]2[C@@H](COC[C@@H](O)CN2Cc2ccccc2F)O1)NCc1ccccc1F 3.18%, COc1ccc2c3c(n(C)c2c1)[C@H](CO)N(C(=O)Nc1cccc(F)c1)CC31CN(Cc2nccs2)C1 2.85%, COc1ccccc1CN(C)C(=O)c1cc2ccccc2o1 -1.39%, C[C@@H]1CN([C@H](C)CO)C(=O)c2cc(NC(=O)NC3CCCCC3)ccc2O[C@@H](C)CCCCO[C@H]1CN(C)C(=O)Nc1ccccc1 3.67%, COCC#Cc1cnc2c(c1)C(=O)N([C@H](C)CO)C[C@H](C)[C@H](CN(C)C(=O)Nc1ccccc1OC)O2 3.78%, Cc1cc(C(=O)Nc2nnc(C3CC3)s2)c(C)s1 -4.14%, C[C@@H]1CN([C@H](C)CO)S(=O)(=O)c2ccc(C3=CCCC3)cc2O[C@H]1CN(C)C(=O)Nc1ccc2c(c1)OCO2 7.25%, C[C@@H]1CN([C@@H](C)CO)S(=O)(=O)c2ccc(-c3cccc(F)c3)cc2O[C@@H]1CN(C)S(=O)(=O)c1ccccc1 12%, COCC(=O)N(C)C[C@H]1Oc2cc(C#C[C@@H](C)O)ccc2S(=O)(=O)N([C@H](C)CO)C[C@H]1C -5.34%, C[C@@H]1CN([C@@H](C)CO)C(=O)c2cc(NC(=O)Nc3ccc(C(F)(F)F)cc3)ccc2O[C@@H](C)CCCCO[C@@H]1CN(C)C(=O)Nc1cccc2ccccc12 -1.14%, CC=Cc1ccc2n(c1=O)C[C@H]1[C@H](CO)[C@@H](C(=O)NCC3CC3)N(Cc3nccs3)[C@@H]21 (mixture of isomers) 1.01%, CN(C)C(=O)c1cccc(-c2ccc3n(c2=O)C[C@H]2N[C@@H]3[C@@H](C(=O)NC3CCC3)[C@@H]2CO)c1 -48.3%, O=C(C[C@H]1CC[C@@H](NC(=O)Cc2cccnc2)[C@H](CO)O1)Nc1ccc(-c2ccccc2)cc1 4.12%, C[C@H](NC(=O)[C@H]1N[C@H]2c3ccc(-c4ccc(C(=O)N(C)C)cc4)c(=O)n3C[C@H]2[C@@H]1CO)c1ccccc1 -55.5%, CCOC(=O)c1c(NC(=O)C(C)Sc2c[nH]c3ccccc23)sc2c1CCC2 (configuration not stated) 0.63%, C[C@H]1CN([C@@H](C)CO)C(=O)c2cccc(NC(=O)Nc3ccc(C(F)(F)F)cc3)c2O[C@H]1CN(C)C(=O)NC1CCCCC1 2.24%, CCOC(=O)c1ccc(Nc2cc3ccccc3c(=O)[nH]2)cc1 -0.372%, O=C(Cc1ccccn1)NCC[C@H]1CC[C@@H](NS(=O)(=O)c2ccc(F)cc2)[C@H](CO)O1 -3.9%, CCNC(=O)C[C@H]1CC[C@@H]2[C@H](COC[C@H](O)CN2C(=O)Nc2c(C)noc2C)O1 -2.07%, COc1cccc(S(=O)(=O)N[C@@H]2C=C[C@H](CC(=O)NC3CCC3)O[C@@H]2CO)c1 -3.76%, COc1ccc2c3c(n(C)c2c1)[C@@H](CO)N(CC1CC1)CC31CCN(C(=O)c2ccc3c(c2)OCO3)CC1 3.18%, Nc1ccccc1-c1cn(CC(=O)Nc2ccon2)nn1 -0.431%, O=C(c1cccnc1)N1CC2(C1)[C@@H](c1ccccc1)[C@H](CO)N2C(=O)C1CCC1 -1.71%, CN(C)C(=O)C[C@H]1C=C[C@@H](NC(=O)C2CCC2)[C@@H](CO)O1 -0.42%, COc1ccc(CCNS(=O)(=O)c2ccc(F)cc2)cc1OC -1.59%, O=C(COC(=O)c1ccccc1)c1ccc2c(c1)OCCO2 0.878%, NC(=O)c1ccc(NC(=O)COC(=O)c2c3c(nc4ccccc24)/C(=C\c2ccc4c(c2)OCO4)CCC3)cc1 -2.29%, Cc1cc(=O)[nH]c(N/N=C/c2ccc3c(c2)OCCO3)n1 2.57%, COCC#Cc1cnc2c(c1)C(=O)N([C@H](C)CO)C[C@H](C)[C@H](CN(C)C(=O)CCN1CCCCC1)O2 9.41%, CO[C@@H]1CN(C)C(=O)c2cc(NC(=O)c3cnccn3)ccc2OC[C@@H](C)N(C(=O)C2CC2)C[C@@H]1C 2.16%, CCOC1=C2[C@@H](CN(S(=O)(=O)c3ccc(C)cc3)[C@H]2c2ccccc2F)[C@H]2C(=O)N(Cc3ccccc3)C(=O)[C@H]2C1 10.7%, COCC(=O)N[C@@H]1C[C@@H]2O[C@@H](CO)CC[C@@H]2O[C@@H]1CCc1ccc(-c2ccccc2)cc1 -3.27%, COc1ccccc1-c1cn(CC[C@@H]2CC[C@@H](NC(=O)c3ccccc3F)[C@H](CO)O2)nn1 -1.68%
